{
  "source": "ChEMBL document CHEMBL4513216",
  "about": "“Probing the Open Global Health Chemical Diversity Library for Multistage-Active Starting Points for Next-Generation Antimalarials” (ACS Infect Dis, 2020)",
  "note": "Hit rate of the full screen: of about 69,000 compounds, about 8,600 (12%) showed an effect of 50% or more. The sample holds strong results, similar compounds and a random draw of the others, so the mix is not that of the screen.",
  "data": [
    {"tested_on": "Plasmodium berghei", "assay": "Screen against P. berghei liver stage (PbLuc), transformed with Luciferase, at 10uM", "type": "functional, HepG2", "conditions": "tested at 10 uM", "units": {"INHIBITION": "%"}, "values": [
      {"smiles": "CCn1nccc1CNC(=O)NC1CCCCC1", "INHIBITION": 26.8},
      {"smiles": "CCCn1ncc(CN2C[C@@H]3CCCN3C[C@@H]2Cc2ccccc2)c1C", "INHIBITION": 29.3},
      {"smiles": "CC(OCC1CC1)C(=O)NCCC(=O)Nc1ccccn1", "note": "(centres undefined)", "INHIBITION": 1.74},
      {"smiles": "COCc1ccccc1C(=O)OCc1noc(C)n1", "INHIBITION": 9.63},
      {"smiles": "Cc1cc(NC(=O)CN2CCn3c(nnc3C3CC3)C2)on1", "INHIBITION": 25.3},
      {"smiles": "CCC(C)Oc1cc(C(=O)Nc2nnc(C(C)C)[nH]2)ccn1", "note": "(centres undefined)", "INHIBITION": 42.6},
      {"smiles": "Cc1cccc(-n2nnnc2C(C)(C)Nc2ccccc2C)c1", "INHIBITION": 39.1},
      {"smiles": "CCc1noc(C2CCCCN2C(=O)c2ccoc2C)n1", "note": "(centres undefined)", "INHIBITION": 22.1},
      {"smiles": "CC(C(N)=O)N(C)Cc1ccccc1C(F)(F)F", "note": "(centres undefined)", "INHIBITION": 56.8},
      {"smiles": "Cc1cc(C)nc(C2CCCN2C(=O)c2cnco2)n1", "note": "(centres undefined)", "INHIBITION": 12.8},
      {"smiles": "CN(C)c1ccc(CNc2cncc(-n3cccn3)n2)cc1", "INHIBITION": 49.6},
      {"smiles": "CN(C)CCn1c2c(ccc1=O)CC(NC(=O)c1cnccn1)CC2", "note": "(centres undefined)", "INHIBITION": 14.6},
      {"smiles": "Cc1cccc(CNC(=O)Nc2ccn(CCCC(=O)N(C)C)n2)c1", "INHIBITION": -6.52},
      {"smiles": "COc1ccc(NC(=O)CCSc2ccc3nncn3n2)c(OC)c1", "INHIBITION": 28.1},
      {"smiles": "Cc1[nH]ccc1C(=O)Nc1cccc(CN2CCC(O)CC2)c1", "INHIBITION": -4.74},
      {"smiles": "O=S(=O)(NCCn1ccc(-c2ccccn2)n1)C1CCCCC1", "INHIBITION": 40},
      {"smiles": "Cc1cccc2c1cnn2CCCNC(=O)c1cnn(C)c1", "INHIBITION": -17.2},
      {"smiles": "Cc1c[nH]c(CN2CCCCC2CCn2ccnc2C)c(C)c1=O", "note": "(centres undefined)", "INHIBITION": 53.9},
      {"smiles": "CCc1nccn1C1CCCN(C(=O)c2cnn3cccnc23)C1", "note": "(centres undefined)", "INHIBITION": 55.4},
      {"smiles": "O=C(c1cccs1)N1CCOCC2(C1)CN(c1cccnc1)C(=O)CO2", "note": "(centres undefined)", "INHIBITION": 0.618},
      {"smiles": "Cc1ccc(C)n1-c1ccsc1C(=O)NCC(=O)N1CCCC1", "INHIBITION": -7.7},
      {"smiles": "COCC(=O)N1CCC2(C1)c1ccccc1S(=O)(=O)N2C", "note": "(centres undefined)", "INHIBITION": 65.3},
      {"smiles": "COCCN1CCc2ncnc(N(C)C)c2CC1", "INHIBITION": 33.5},
      {"smiles": "Cc1[nH]c2ccc(CNC(=O)c3ccc(CN4CCCC4)o3)cc2c1C", "INHIBITION": 40.3},
      {"smiles": "c1cc(CN(CCCn2ccnc2)Cc2ccoc2)ccn1", "INHIBITION": 24.7},
      {"smiles": "COc1ccccc1CC(C)CC(=O)NS(=O)(=O)C(C)C", "note": "(centres undefined)", "INHIBITION": 9.57},
      {"smiles": "CO[C@@H]1CC[C@H]2[C@H]1OCCN2C(=O)COc1ccc(F)cc1", "INHIBITION": 29.6},
      {"smiles": "O=C(C(CNCc1ccccn1)c1ccccc1)N1CCOCC1", "note": "(centres undefined)", "INHIBITION": -5.32},
      {"smiles": "Cc1ccc2nc(C(=O)N3CCCC[C@]4(C)NC(=O)CCC[C@H]34)cn2c1", "INHIBITION": -56.2},
      {"smiles": "CC(C)(C)c1cn(C2CCN(C3CCSC3)CC2)nn1", "note": "(centres undefined)", "INHIBITION": 70.9},
      {"smiles": "O=C1NCCN1C1CCN(Cc2ccccn2)CC1", "INHIBITION": -14.2},
      {"smiles": "Cc1noc(C)c1CN(C)Cc1csc(-c2ccc(C(C)C)cc2)n1", "INHIBITION": 91.1},
      {"smiles": "CC(=O)N1CCCC2(CCN(Cc3ccc(Cl)c(F)c3)C2)C1", "note": "(centres undefined)", "INHIBITION": 13.7},
      {"smiles": "COCCNC(=O)Cn1nc(C(C)C)c2cnn(C(C)(C)C)c2c1=O", "INHIBITION": -7.35},
      {"smiles": "CCCn1nc2c(cc1=O)CN(Cc1nc(C)c(C)o1)CC2", "INHIBITION": 14.1},
      {"smiles": "O=C(O)C1(Cc2cc(-c3ccccc3F)no2)CCOCC1", "INHIBITION": 21.9},
      {"smiles": "Cc1cnn(C2CN(CC(=O)N(C)Cc3ccc(C)o3)C2)c1", "INHIBITION": 34},
      {"smiles": "O=C(NC[C@H]1OC[C@@H]2CCN(Cc3ccco3)C[C@@H]21)c1ccnnc1", "INHIBITION": 6.72},
      {"smiles": "CCNC(=O)[C@@H]1C[C@H](N)CN1Cc1ccc(Sc2ccc(C)cc2)o1", "INHIBITION": 67.5},
      {"smiles": "Cc1cnc(CNC(=O)NCc2cccnc2N(C)C)s1", "INHIBITION": 45.8},
      {"smiles": "Cc1noc(C)c1CN1C[C@@H]2COC[C@@H](C(=O)N3CCCCO3)[C@@H]2C1", "INHIBITION": 39.2},
      {"smiles": "CCOCCCNc1ncc(-c2cccc(F)c2)c(-c2nccn2C)n1", "INHIBITION": 8.12},
      {"smiles": "O=C(CN1CCCc2cc(F)cc(F)c21)Nc1ccc(Br)cn1", "INHIBITION": -5.57},
      {"smiles": "COCCOCCC(=O)N1CCC(c2ccccc2C)C1", "note": "(centres undefined)", "INHIBITION": 55.2},
      {"smiles": "CCc1noc(CS(=O)(=O)Cc2ccccc2C)n1", "INHIBITION": 61.3},
      {"smiles": "O=C1CCC(c2nc(C3CCNCC3)no2)N1", "note": "(centres undefined)", "INHIBITION": 55.8},
      {"smiles": "c1cnc(NC2COC3(CCN(Cc4cccs4)CC3)C2)nc1", "note": "(centres undefined)", "INHIBITION": -23.8},
      {"smiles": "COCCN1C(=O)[C@@H]2CC[C@H]1CN(S(=O)(=O)c1cccc(Cl)c1)C2", "INHIBITION": 32.2},
      {"smiles": "c1ccc(CN2CC[C@@H]3O[C@@H](COCC4CCOCC4)CC[C@@H]32)nc1", "INHIBITION": 22.7},
      {"smiles": "O=C(C1CC1)N1CCN2C[C@@H](CO)[C@H](c3ccccc3)[C@H]2C1", "INHIBITION": 49.5},
      {"smiles": "CCN1CCC(CC(=O)N2CCn3cccc3C2c2cccnc2)CC1", "note": "(centres undefined)", "INHIBITION": 18.9},
      {"smiles": "CSCc1noc(CNC(=O)C2CCN(C(=O)C3CCCC3)CC2)n1", "INHIBITION": -26},
      {"smiles": "CC(C)N1CCOC(c2cc(CCO)[nH]n2)C1", "note": "(centres undefined)", "INHIBITION": 29.21},
      {"smiles": "CCn1ncc2c1C(COC)N(C(=O)c1ccc3c(c1)OCO3)CC2", "note": "(centres undefined)", "INHIBITION": -33}
    ]}
  ]
}
